Source: PubChem BioAssay
Compounds with a hit are over-represented: about 3.5% of the library has one in this group of screens.
FBW7 act = human FBW7 E3 ligase activation, primary screen; Q969H0; AlphaScreen FBW7–phospho-cyclin E peptide binding, activator screen; normalized activity (activation), % at 26.1 µM; hit rate 0.13% among 650,000; in the data active = normalized activity above about 1.9%;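 also: purified mutant Fbw7 with reduced substrate affinity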
Target sequence (Q969H0 whole entry, looked up): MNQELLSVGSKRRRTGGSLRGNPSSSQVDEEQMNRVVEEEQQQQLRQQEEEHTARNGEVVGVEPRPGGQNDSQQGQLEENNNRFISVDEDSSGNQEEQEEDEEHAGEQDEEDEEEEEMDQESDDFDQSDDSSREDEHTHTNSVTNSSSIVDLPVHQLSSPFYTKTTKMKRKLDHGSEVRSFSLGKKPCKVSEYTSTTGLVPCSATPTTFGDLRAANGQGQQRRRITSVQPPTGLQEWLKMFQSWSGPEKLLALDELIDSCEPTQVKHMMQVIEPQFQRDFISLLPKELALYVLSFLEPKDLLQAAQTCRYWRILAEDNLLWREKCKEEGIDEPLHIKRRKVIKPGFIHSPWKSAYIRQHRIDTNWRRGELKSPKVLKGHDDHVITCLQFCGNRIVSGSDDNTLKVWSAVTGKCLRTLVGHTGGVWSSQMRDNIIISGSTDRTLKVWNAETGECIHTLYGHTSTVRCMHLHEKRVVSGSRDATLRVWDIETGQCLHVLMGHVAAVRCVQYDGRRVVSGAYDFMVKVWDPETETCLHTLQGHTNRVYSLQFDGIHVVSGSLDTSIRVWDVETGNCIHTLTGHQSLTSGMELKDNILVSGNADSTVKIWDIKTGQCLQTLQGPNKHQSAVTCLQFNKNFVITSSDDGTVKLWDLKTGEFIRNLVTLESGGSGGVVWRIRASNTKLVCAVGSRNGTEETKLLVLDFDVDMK
TEAD-YAP block = TEAD-YAP interaction inhibition; AID 1259422; hit rate 1.4% among 640,000; inhibition, % at 9.12 µM; HEK-TIYL cells, TEAD-Gal4/YAP UAS-luciferase luminescence; in the data active = inhibition above about 32%;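 also: 0% = median of test compound wells and 100% = reference inhibitor wells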
MITF primary = blocks human microphthalmia-associated transcription factor; AlphaScreen MITF homodimerization, bead proximity signal; hit rate 0.91% among 650,000; inhibition, % at 2.6 µM; in the data active = inhibition above about 50%;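 also: 0% = vehicle wells with protein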
GPR151 activ = activates the human receptor GPR151. activation, % at 11.2 µM. Q8TDV0. PathHunter beta-arrestin GPR151 cells, luminescence. hit rate 1% among 650,000. AID 1508602; in the data active = activation above about 4.9%;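 also: 0% = median of compound wells and 100% = cells with positive control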
* hit, by the source's call.

SMILES | FBW7 act | TEAD-YAP block | MITF primary | GPR151 activ
COc1ccccc1CC(=O)Nc1cnn(-c2cccc(C(=O)Nc3ccc(N4CCOCC4)cc3)c2)c1 | 0 | -36 | -2 | 0
O=C(O)CCc1ccc(-c2ccc(Br)cc2)o1 | 0 | -4 | 56* | -2
N#Cc1cc2cc3c(cc2nc1NCCNC(=O)c1ccccc1Cl)OCO3 | 0 | 4 | -13 | -1
O=C(C1=C(O)C(=O)N(c2nccs2)C1c1cccs1)c1cccs1 (stereo not drawn) | 0 | -4 | 33 | -1
CN=c1scc(-c2ccccc2Br)n1/N=C/c1ccc[nH]1 | 0 | 88* | -5 | -2
FC(F)(F)c1ccc(Cn2cnc3c(NCc4nc5ccccc5[nH]4)nc(Nc4ccc(C(F)(F)F)cc4)nc32)cc1 | 0 | 0 | 9 | 2
Cc1cc(OCC(=O)NCCN(C)C)cc(C)c1Br | 0 | 4 | 10 | 0
COCCNc1nccn2c(-c3ccoc3)cnc12 | 2.1* | -4 | 7 | -1
COC(=O)C1=C(O)/C(=C\c2cc(C)n(-c3cc(Cl)ccc3C)c2C)N=C1C | 0 | 0 | -12 | 0
CN(C)c1ccc(/C=C(\C#N)c2nc3ccccc3s2)o1 | 0 | 53* | -4 | 0
CCCc1ccc(Oc2c(C(F)(F)F)oc3cc(O)ccc3c2=O)cc1 | 1 | 65* | 9 | -1
CC(c1ccon1)N(C)C(=O)c1cc(COc2cccc3cnccc23)on1 (stereo not drawn) | 0 | 34* | 14 | -1
Cn1cnnc1-c1ccc(Nc2nccc(-c3cccc(Nc4ccccc4)c3)n2)cc1 | 1 | 2 | 9 | -2
O=C(NC1CCCCCC1)c1ccc(Cl)cc1Cl | 0 | 33* | 10 | -1
NS(=O)(=O)c1ccc(Nc2nccc(-c3cccc(OCCN4CCCCC4)c3)n2)cc1 | 0 | 68* | 26 | 0
CCCOCCOC(=O)c1[nH]c2c(c1C)C(=O)CC(c1cc(OC)ccc1OC)C2 (stereo not drawn) | 0 | 47* | -8 | 1
CC(C)n1c(Nc2ccncc2)nc2c(Nc3ccc(Oc4ccccc4)cc3)ncnc21 | 0 | 45* | 19 | -1
COc1ccc(O)c(/C=N/NC(=S)Nc2cccnc2)c1 | 0 | -11 | 91* | -2
CCNc1nc(NCC)n2c(SCC(=O)Nc3cc(=O)n(C)c(=O)n3C)nnc2n1 | 0 | -3 | 73* | 0
COc1ccc(C(=O)COc2cccc3c(=O)n(C)ccc23)cc1 | 0 | 48* | -3 | 3
CCn1c2ccccc2c2cc(CN3CCCC(O)C3)ccc21 (stereo not drawn) | 0 | 3 | 25 | 0
CN1CCC(N(C)Cc2cccc(Cl)c2Cl)CC1 | 0 | 0 | 12 | 2
COc1cc2c(C)nc3c(c(C)nn3Cc3ccccc3)c2cc1OC | 0 | 3 | 17 | -1
CCOC(=O)c1ccc2c(c1)C1C=CCC1C(c1ccc(Cl)cc1)N2 (stereo not drawn) | 0 | 10 | 12 | -1
CCc1ccc(S(=O)(=O)Nc2cc3c(C(C)=O)c(C)oc3c3ccccc23)cc1 | 1 | 56* | 7 | 1
SMILES | FBW7 act | TEAD-YAP block | MITF primary | GPR151 activ
COc1ccc(-c2csc(CN3CCN(C(=O)c4ccc(F)c(F)c4)CC3)n2)cc1 | 0 | 50* | 2 | 0
Cc1ccc(CNC(=O)C(=O)NCc2ccc(Cl)cc2)cc1 | 0 | 3 | 11 | 0
COc1ccc(N/C=C/C(=O)c2cc(OC)c(OC)c(OC)c2)cc1 | 0 | 42* | 15 | -1
COC1(C)N(c2ccc(C)cc2)CC(=Nc2ccc(C)cc2)N1c1ccc(C)cc1 (stereo not drawn) | 0 | 38* | 9 | 1
CCOc1ccc(C(=O)Nc2ccccc2N2CCCC2)cc1 | 0 | -14 | -1 | -1
CC(=O)c1cccc(NC(=O)CCC(=O)Nc2cccc(C(C)=O)c2)c1 | 0 | 9 | 10 | -1
O=C1NC(c2ccc(O)cc2)c2c1n[nH]c2-c1ccco1 (stereo not drawn) | 0 | 3 | 16 | 1
O=C(Nc1nc2ccccc2s1)c1ccc(C(=O)c2ccccc2)o1 | 0 | 36* | -11 | -2
COCc1nnc(NC(=O)c2ccc(F)cc2)s1 | 0 | -53 | -2 | 0
O=C(Nc1nccs1)C1CCCN1C(=O)Oc1ccccc1 (stereo not drawn) | 0 | 1 | 0 | 0
COc1ccc(C(=O)Nn2c(SCC(=O)NC3CCCC3)nc3ccccc3c2=O)cc1 | 0 | 79* | -1 | 0
Cn1c(-c2ccc3c(c2)OCO3)cn2cc(-c3cccc([N+](=O)[O-])c3)nc12 | 0 | 98* | 7 | -1
COc1ccccc1C(NC(C)=O)c1cc([N+](=O)[O-])c2cccnc2c1O (stereo not drawn) | -1 | -8 | 85* | 0
CC(=O)N1CCC(N(C(=O)Nc2cccc(Cl)c2C)C(C)C)CC1 | 0 | -1 | 4 | 0
COc1cc(/C=N/NC(=O)Cn2c(-c3nonc3N)nc3ccccc32)ccc1O | 0 | 45* | 6 | 0
COc1ccc(OC)c(/C=N/NC(=O)CCC(=O)Nc2ccccc2Br)c1 | 0 | 5 | -11 | 0
CNS(=O)(=O)c1cccc(C(=O)OCC(=O)c2cc(C)n(Cc3cccs3)c2C)c1 | 0 | 58* | -7 | 1
COc1c(Cl)cc(C(=O)NN)cc1Cl | 0 | 56* | 6 | -1
NC(=O)C(=O)N/N=C1\CCc2ccccc21 | 0 | -2 | 5 | 0
Cc1ccc(NC(=O)NC2(C(=O)NCc3cccs3)CCCCC2)cc1 | 0 | 4 | 8 | 1
COc1ccc(CCn2cnc3sc4c(c3c2=N)CCCC4)cc1OC | 0 | 39* | -6 | 1
Cc1cc(CNC(=O)CC2C(=O)NCCN2CCC(C)C)nn1C (stereo not drawn) | 0 | 6 | 11 | 3
O=C1C(=Cc2ccccc2I)C(=O)c2ccccc21 | 0 | -1 | -3 | 0
CCC(=O)C(C#N)c1nnc(-c2ccccc2)s1 (stereo not drawn) | 0 | 37* | 0 | -3
CC(O)CNC(=O)C1CCN(Cc2ccc(OCc3ccccc3)cc2)CC1 (stereo not drawn) | 1 | -14 | 34 | 1
SMILES | FBW7 act | TEAD-YAP block | MITF primary | GPR151 activ
N#Cc1ccc2c(c1)N(Cc1ccc(F)cc1)C(=O)C1CCCN21 (stereo not drawn) | 0 | 2 | 3 | 1
COc1ccc(NC(=O)C2CCC(CNc3c(N4CCC(C)CC4)c(=O)c3=O)CC2)cc1 (stereo not drawn) | 0 | -1 | -8 | 3
Cc1cccn2c(CN3CCN(C)C(C)C3)c(C(=O)N(C)CCc3ccccc3)nc12 (stereo not drawn) | 0 | 5 | -11 | 0
CCC(C)Nc1c(-c2ccc(C)c(C)c2)c(=O)c1=O (stereo not drawn) | 0 | 52* | -3 | 0
CN1CCN(CCOCCOc2ccc(Cl)cc2)CC1 | 0 | -1 | 36 | 0
COc1ccc(-n2ncc3c(N4CCCCCC4)ncnc32)cc1 | 0 | 97* | -7 | -5
CC1CCN(c2nc3ncccc3nc2-c2ccccc2)CC1 | 2.1* | -1 | 11 | 0
CC(=O)NCC(=O)N1CCC(Oc2ccc(C(=O)NCCc3ccccc3)cc2)CC1 | 0 | 33* | 7 | -1
CCOc1ccc(N/C=C/C(=O)c2ccc(OC)cc2)c([N+](=O)[O-])c1 | 0 | 43* | -4 | 0
COc1ccc(-c2cncc3ccc(C(=O)NCc4ccccc4)nc23)cc1 | 0 | 68* | -7 | -1
